Shn3 3UTR inh: inhibitors of Schnurri-3 3'UTR reporter in osteoblasts | 360,000 compounds, 0.52% hits | Clone20 osteoblast Shn3 3'UTR firefly luciferase, 24 h | inhibition, % at 12.5 µM;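 active = mean inhibition of at least 75% with every replicate also reaching 75%; inconclusive = mean inhibition at least 75% but some replicate below; inactive = mean inhibition below 75%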
CF NFkB inh: cystic fibrosis NF-kB activation inhibition | KKLEB NF-kB-GFP reporter, PAF-induced, GFP fluorescence overnight | inhibition, % at 5 µM | 360,000 compounds, 0.86% hits | AID 588850;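 active = at least 50% inhibition at 5 µM, scaled per plate between neutral and stimulator controls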;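 note: PAF is a Pseudomonas aeruginosa culture filtrate used as stimulus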
HIF-2a inh: blocks HIF-2a reporter activity; 360,000 compounds, 0.72% hits; 786-0 RCC cells HIF-2a reporter, luciferase luminescence, overnight; inhibition, % at 18.8 µM; AID 624352;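 active = inhibition of the luminescence signal of 40% or more relative to plate controls, in a single-dose primary screen at 18.75 µM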
Peg3 promoter: reduces Peg3 promoter-driven luciferase expression in HeLa; HeLa PEG-Prom luciferase reporter, luminescence, overnight; inhibition, % at 20 µM; 360,000 compounds, 1.7% hits;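 active = inhibition of at least 50% at 20 µM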
KKLEB cytotox: reduces viability of KKLEB cystic fibrosis airway cells; activity change (cytotoxicity), % at 5 µM; KKLEB CF airway cells viability, ATPlite luminescence, overnight; stronger effect = lower value; cells stimulated with P. aeruginosa culture filtrate; 360,000 compounds, 0.36% hits;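 active = corrected activity change at or below -50% at 5 µM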
TRPM1 prom inh: reduces MITF-dependent TRPM1 promoter luciferase signal; inhibition, % at 12.5 µM; AID 488899; SK-MEL-5 TRPM1 promoter luciferase, 24 h; 330,000 compounds, 0.83% hits;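 active = mean inhibition across replicates of 60% or more, whatever share of single replicates reaches that level; inconclusive = some that reach 60%, reason not given; inactive = mean inhibition across replicates below 60%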
Mdm2 MdmX conf: Mdm2/MdmX (human) interaction inhibition, confirmed; 740 compounds, 99% hits; inhibition, % at 8 µM; shares compounds with HIF-2a inh; SaOS-2 split-luciferase Mdm2/MdmX complementation, luminescence;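 active = mean inhibition of the luminescence signal across two replicates at or above 26 percent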
HIF-2a inh conf: HIF-2a inhibition, single concentration confirmation. shares compounds with HIF-2a inh. 786-0 RCC cells, HIF-2a luciferase reporter luminescence, overnight. inhibition, % at 18.8 µM. 1,800 compounds, 56% hits. AID 651580;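 active = mean inhibition across four replicates of at least 40 percent at the single tested concentration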
HIF-1a cs: counter-screen for HIF-2a inhibitors: HIF-1a inhibition in MiaPaCa-2 cells | AID 651589 | MiaPaCa-2 HIF-1a luciferase reporter, desferoxamine, overnight | 1,800 compounds, 72% hits | shares compounds with HIF-2a inh | inhibition, % at 18.8 µM;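 active = mean inhibition of the reporter signal across four replicates at the single tested dose of 50% or more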
Numbers stand for hits; n = inactive; u = inconclusive; x = no result shown. Most compounds without a hit are left out; they make up all but 2.7% or so of the library.

SMILES | Shn3 3UTR inh | CF NFkB inh | HIF-2a inh | Peg3 promoter | KKLEB cytotox | TRPM1 prom inh | Mdm2 MdmX conf | HIF-2a inh conf | HIF-1a cs
CCNC(=O)C1(C)CCN(C(=O)c2cc(OC)c(OC)c(OC)c2)C1 (stereo unspecified) | n | n | n | n | n | x | x | x | x
Cc1ccccc1NC(=O)CSc1nc2ncc(Cl)cc2[nH]1 | n | n | n | n | n | n | x | x | x
N#Cc1ccccc1Cn1cc(/C=C/[N+](=O)[O-])c2ccccc21 | 96 | n | 96 | 106 | n | 91 | x | 97 | 105
COc1ccc(CNC(=O)Cn2cnc3c(=O)n(C)c(=O)n(C)c32)cc1 | n | n | 41.9 | n | n | n | x | n | n
COC(=O)C12OCC34C(CC5C(C)=C(O)C(=O)CC5(C)C3C(O)C1O)OC(=O)C(OC(=O)C=C(C)C)C24 (stereo unspecified) | 99 | 94 | 68 | 100 | n | 72 | x | 60 | 105
COc1ccc(C2c3ccc(O)cc3Oc3ncn4nc(-c5cccnc5)nc4c32)cc1OC (stereo unspecified) | n | n | 52 | n | n | n | x | n | 57
Cc1c(C(=O)N/N=C/c2c(O)ccc3ccccc23)nnn1-c1nonc1N | n | n | n | n | n | n | 92.0 | x | x
Nc1cc(=O)[nH]c(SCCSc2ccccc2F)n1 | n | n | n | n | n | n | x | x | x
CCc1ccc2oc(=O)cc(CN3CCOCC3)c2c1 | n | n | 46.0 | n | n | n | x | n | n
NC(=O)c1sc2nc3c(c(-c4cccs4)c2c1N)CCCCC3 | n | 91 | n | n | -51 | n | 95 | x | x
CCOC(=O)c1cccc(NS(=O)(=O)c2c(C)[nH]c(=O)[nH]c2=O)c1 | n | n | n | n | n | n | x | x | x
Cc1ccc(O)c(Nc2ncnc3ccc([N+](=O)[O-])cc23)c1 | n | n | n | n | n | n | x | x | x
COc1cccc(NC(=O)C2(C)CCN2C(=O)CC2CCCC2)c1 (stereo unspecified) | n | n | n | n | n | x | x | x | x
COc1ccc(-n2ncc3c(N4CCN(c5cc(C)ccc5C)CC4)ncnc32)cc1 | n | n | n | n | n | n | x | x | x
COc1ccc2cc1Oc1ccc(cc1)CC1c3c(cc(OC)c4c3Oc3cc5c(cc3O4)CCNC5C2)CCN1C (stereo unspecified) | n | n | 54 | 102 | n | 109 | x | n | 106
O=c1c2c3nc4ccccc4nc3n(Cc3ccccc3)c2ncn1Cc1ccco1 | n | n | 43.6 | 75.7 | n | n | x | n | 78.2
CC(=O)Oc1ccc(N(C(C)=O)S(=O)(=O)c2ccc(C)cc2C)c2ccccc12 | n | n | n | n | n | n | x | x | x
CCC(=O)NNc1nc2c(C)cc(C)cc2s1 | n | n | n | n | n | n | x | x | x
C=C1C(=O)OC2C=C(CO)C3OC3C3OC3(C)CC(OC(=O)/C(=C/C)COC(C)=O)C12 (stereo unspecified) | 93 | 82 | 85 | 106 | -92 | 84 | x | 93 | 107
Cc1c(C)c2ccc(OCc3ccc(C(=O)O)o3)c(C)c2oc1=O | n | n | 50 | n | n | n | x | n | n
COc1cc(C(C[N+](=O)[O-])c2c(-c3ccccc3)cc3ccccn23)cc(OC)c1OC (stereo unspecified) | n | n | 43 | n | n | n | x | n | 68
Cc1cc(C)c(C#N)c(Sc2nc(C)c([N+](=O)[O-])c(C)c2C#N)n1 | n | n | 90 | 98 | n | x | x | n | n
CCOC(=O)Cn1cc(Cn2c3ccccc3c(=O)n2C(C)C)nn1 | n | n | n | n | n | x | x | x | x
CCOC(=O)c1ccc(Oc2nc(NC(C)(C)C)nc(N(C)C)n2)cc1 | n | n | 44.1 | n | n | n | x | 50.1 | n
CC(C)OC(=O)c1ccccc1C(=O)c1ccc(N)c([N+](=O)[O-])c1 | n | n | n | n | n | n | x | x | x
SMILES | Shn3 3UTR inh | CF NFkB inh | HIF-2a inh | Peg3 promoter | KKLEB cytotox | TRPM1 prom inh | Mdm2 MdmX conf | HIF-2a inh conf | HIF-1a cs
C#CCN(C[C@@H]1[C@@H](OC(=O)NCc2ccco2)[C@@H](OC(=O)NCc2ccco2)CN(C(=O)OC(C)C)N1C(=O)OC(C)C)S(=O)(=O)c1ccc(C)cc1 | n | n | 43.7 | n | n | x | x | n | 89.1
Oc1cc(-c2ccncc2)cc2cccnc12 | 89.2 | n | n | n | n | x | 100.7 | x | x
O=C1OC(CN2CCOCC2)CN1N=Cc1ccc([N+](=O)[O-])o1 (stereo unspecified) | n | n | n | n | n | n | x | x | x
CC(C)CC1C(=O)N(Cc2cn(Cc3ccco3)nn2)CCS(=O)(=O)N1Cc1ccc(-c2cccc(N(C)C)c2)cc1 (stereo unspecified) | n | n | n | n | n | x | x | x | x
Cc1cccc(-c2nnc(SCCC(=O)N3CCOCC3)o2)c1 | n | n | 49.5 | n | n | n | x | 53.0 | n
C=C1C(=O)O[C@@H]2C[C@@H](C)[C@@H]3C=CC(=O)[C@@]3(C)[C@@H](OC(C)=O)[C@H]12 | x | x | x | x | x | x | 102 | x | x
Cc1cc(C)c2nc(C)cc(N/N=C/c3ccc(O)cc3)c2c1 | n | n | 93 | 108 | -81 | 86 | 103 | x | x
O=C(O)CCSc1ncnc2sc(-c3ccccc3)cc12 | n | n | 91 | n | n | x | x | 94 | 84
CC(C)(C)OC(=O)CNC(=O)c1nc[nH]c1C(=O)NCc1ccc(CNC(=O)OC(C)(C)C)cc1 | n | n | n | n | n | n | x | x | x
CCCCN(C)c1c(C)nc2ccc(C(=O)N(C)Cc3ccco3)cn12 | n | n | n | n | n | x | x | x | x
Cc1c(CCC(=O)N2CCC[C@H]2C(=O)O)c(=O)oc2c(C)c3oc4c(c3cc12)CCCC4 | n | n | 57 | n | n | n | x | 71 | n
c1ccc(N2CCN(c3nc4cc5c(cc4s3)OCCO5)CC2)cc1 | n | n | n | n | n | n | x | x | x
COc1ccc(/C=C/c2c(-c3ccc(OC)cc3)oc3ccc(-c4ccc(OC)cc4)cc23)cc1 | n | n | n | n | n | n | x | x | x
CCOc1cccc(/C=N/Nc2ccc(S(=O)(=O)N(CC)CC)cn2)c1O | u | n | n | n | n | n | 91 | x | x
Cc1cc2nc(-c3ccc(F)cc3)c(CC(C)(C)C)n2c(C)c1Br | n | n | n | n | n | x | x | x | x
O=C(CSc1ncnc2c1nnn2Cc1ccccc1)NC1CCCC1 | n | n | n | n | n | n | x | x | x

Bioassay records as filed in PubChem.
